# According to PubChem BioAssay (NCATS):
# Values without a mark were called inactive. The call rests on the fitted dose curve; in most records, active means well fitted curve in the direction sought with a large enough effect; inconclusive means small, poorly fitted or top-dose-only effect, or another doubt; inactive means no such curve, though single readings can be large or run the other way.
# Test: Validation qHTS assay for inhibitors of Activation Induced Cytidine Deaminase (AID): UDG Counterscreen signal (AID 1347427); further: 0% is about no effect
# Settings: biochemical UDG counterscreen, fluorescence signal; series mostly up to 115 µM; activity, negative = inhibition: at the top concentration
# Source text: Assay Provider (PI) Patricia Gearhart Ph.D.
# National Institute on Aging
# National Institute of Health (NIH), Bethesda, MD
# Assay Provider (PI) Rahul Kohli Ph.D.
# Perelman School of Medicine
# University of Pennsylvania, Philadelphia, PA
# Activation-Induced Deaminase (AID) is a cytosine deaminase which converts cytosine into uracil within stretches of ssDNA. The presence of uracil in DNA initiates a cascade of mutagenic DNA repair to introduce point mutations and DNA double strand breaks. Specific targeting of AID to the immunoglobulin heavy chain loci (Igh) promotes mutagenesis in the antibody variable region for somatic hypermutation (SHM) or switch regions leading to class switch recombination (CSR). However, AID also plays a role in accumulating unnecessary mutations across the genome. Mis-targeting of AID results in the initiation of tumor development and leads to greater drug resistance among cancer cells when continually expressed. To identify an AID inhibitor, a small molecule library will be screened in collaboration with NCATS core facility at NIH. To confirm biological function, inhibitors will be examined in an in vitro murine B-cell activation assay and subsequent secondary validation screens. Top molecules will be further screened to identify inhibitory efficacy against a wild type primary splenocytes assay. Using these approaches, we hope to identify a small molecule with great efficacy and low toxicity for use as a molecular probe to further characterize AID's intricacies, or even as a therapeutic.
# A FRET based analysis of cytosine deamination, was developed to identify potential inhibitors of AID catalytic activity. This screen has two signal output, Read 1 evaluates the AID inhibition response. The second readout (Read 2) evaluates UDG response and is uses as a counterscreen to exclude false positive inhibitors. Inhibition in AID and inactivity in the UDG signal is the desired outcome for this assay.
# SEQUENCE No. (e.g., 1, 2, 3, etc.); […] (e.g., Cells, Incubation, Reagent, etc.); VALUE; DESCRIPTION
# 1a; Reagent; 3 uL; [4/3x] 1 uM AID/2.67 U/mL UDG
# 1b; Reagent; 3 uL; 2 U/mL UDG
# 1c; Reagent; 3 uL; 1 uM AID
# 2a; Compound; 46 nL; Follow-up plates (0.64 uM - 10 mM)
# 2b; Control; 46 nL; ATA ([…] - 10 mM)
# 3; Time; 10 min; incubation at room temperature
# 5; Time; 4 hr; incubation at room temperature
# 6; Reagent; 4 uL; [2x] 250 mM NaOH
# 7; Time; 15 sec; centrifuge at 1000 rpm
# 8; Time; 30 min; incubation at room temperature
# 9a; Detection; fluorescence (Read 1: AID); EnVision (PerkinElmer) plate reader, 540 excitation and 590 emission filters
# 9b; Detection; fluorescence (Read 2: UDG); EnVision (PerkinElmer) plate reader, 560 excitation and 665 emission filters
# NOTES (numbers refer to sequence above)
# 1a; Reagents were dispensed in a medium-binding black solid-bottom Greiner plates (789176F) using a BioRptr liquid dispenser. Dispense 3 uL of [4/3x] 1 uM AID (provided by Kohli lab) and [4/3x] 2 U/mL UDG (NEB M0280L) into columns 1, 2, 5 to 48.
# 1b; Dispense 3 uL of [4/3x] 2 U/mL UDG into column 3.
# 1c; Dispense 3 uL of [4/3x] 1 uM AID into column 4.
# 2b; 10 mM Aurintricarboxylic Acid (Sigma A1895) (ATA, 8-point, n = 2, 1:2.5 dilution in column 2) double pin-transferred (Dip Factor = 2) using the Kalypsys (Wako USA) pintool equipped with a 1536 pinhead for a [final] range of 186 nM - 114 uM.
# 3; Room temperature incubation.
# 4; Dispense 1 uL of substrate mixture from the Kohli lab [4x] […] DJC20 and [4x] 250 nM DJC23 into columns 1 to 48 .
# 5; Room temperature incubation.
# 6; Dispense 4 uL of substrate mixture [2x] 250 mM NaOH into columns 1 to 48.
# 7; Centrifugation step to remove bubbles.
# 8; Room temperature incubation
# 9a; Fluorescence signal (column label AID) was read using the EnVision plate reader. Excitation filter = 540(8) nm, barcode = 311; Emission filter = 590(20) nm, barcode = 217; Mirror = D555, barcode = 405.
# 9b; Fluorescence signal (column label UDG) was read using the EnVision plate reader. […]
row,SMILES,"activity, negative = inhibition [%]"
1,CN1CCc2cccc(Cl)c2CC1,7.39
2,CC(C)NP(=O)(NC(C)C)OP(=O)(NC(C)C)NC(C)C,4.13
3,C=CCN1C[C@@H](C)N([C@H](c2ccc(C(=O)N(CC)CC)cc2)c2cccc(OC)c2)C[C@@H]1C,2.53
4,C=CCN1CCC23c4c5ccc(O)c4O[C@H]2C(=O)CC[C@@]3(O)C1C5 (stereo not given in full),13.1
5,CN(C(=O)Cc1ccc(Cl)c(Cl)c1)C(CN1CCCC1)c1cccc(OCC(=O)O)c1 (stereo not given),3.36
6,c1ccc2c(N3CCNCC3)cccc2c1,-8.77
7,COc1ccc2c(c1)/C(=C/c1cnc[nH]1)C(=O)N2,2.66
8,C[C@@H]1O[C@@H](O[C@H]2C[C@@H](O)[C@]3(CO)[C@@H]4C(CC[C@]3(O)C2)[C@@]2(O)CC[C@H]([C@@H]3COC(=O)C3)[C@@]2(C)C[C@H]4O)[C@H](O)[C@H](O)[C@H]1O (stereo not given in full),10.2
9,NCC(O)c1cc(O)c(O)cc1F (stereo not given),-4.29
10,CCCn1c(C)c(C(=O)c2ccc3ccccc3c2)c2ccccc21,-8.62
11,CC(=O)OCC1=C(C(=O)O)N2C(=O)[C@@H](NC(=O)CCC[C@@H](N)C(=O)O)[C@H]2SC1,6
12,CN(N=O)c1cc(O)ccc1O,-12.9
13,C[C@H](N)Cc1cccc(C(F)(F)F)c1,9.19
14,N#C/C(=C/c1ccc(O)c(O)c1)C(N)=S,5.58
15,C#CCN[C@H](C)Cc1ccccc1,4.11
16,C[C@H](N)CN1CCc2ccc(Br)cc21,12.2
17,CCn1cnc2c(Nc3cccc(Cl)c3)nc(N[C@@H]3CCCC[C@@H]3N)nc21,-1.58
18,CCOC(=O)c1ncn2c1[C@@H]1CCCN1C(=O)c1cc(OC)ccc1-2,4.87
19,COC(=O)N1CCN(C(=O)Cc2ccc(Cl)c(Cl)c2)C(CN2CCCC2)C1 (stereo not given),11.7
20,NCCCP(=O)(O)O,0.0933

row,SMILES,"activity, negative = inhibition [%]"
1,CC(N)[C@H](O)c1ccc(O)c(O)c1 (stereo not given in full),-0.0292
2,Clc1ccc(N2CC3CCC(C2)N3)nn1,8.49
3,CCCn1c(=O)c2[nH]c(C3CCCC3)nc2n(CCCOC(=O)c2ccc(S(=O)(=O)F)cc2)c1=O,11.3
4,C/C(O)=C(\C#N)C(=O)Nc1cc(Br)ccc1Br,15.7
5,COc1ccc2[nH]c3c(c2c1)CCNC3,10.8
6,C[C@]12Cc3cn4c(nc3C=C1CCC1C2CC[C@@]2(C)[C@H]1CC[C@@]2(O)C#N)nc1ccccc14 (stereo not given in full),4.18
7,CCCCCCCCCCCCCC(=O)O[C@@H]1[C@@H](C)[C@@]2(O)[C@@H](C=C(CO)C[C@@]3(O)C(=O)C(C)=C[C@@H]23)C2C(C)(C)[C@@]21OC(C)=O (stereo not given in full),-15.5
8,NC(CCCCCP(=O)(O)O)C(=O)O (stereo not given),14.5
9,N[C@@H](Cn1oc(=O)[nH]c1=O)C(=O)O,-0.27
10,N#CCCN,12.9
11,NNC(=O)c1ccc(O)cc1,15.3
12,Oc1ccc2c3c1O[C@H]1c4oc5ccccc5c4C[C@@]4(O)C(C2)N(CC2CC2)CCC314 (stereo not given in full),1.77
13,N=C(N)c1ccc(CS(=O)(=O)F)cc1,16.6
14,CCCN(CCC)CCc1c[nH]c2ccc(C(N)=O)cc12,12.7
15,Cc1o[nH]c(=O)c1CC(N)C(=O)O (stereo not given),10
16,NC(C(=O)O)c1cc(=O)[nH]o1 (stereo not given),4.83
17,CN1CCc2cc(O)cc3c2[C@H]1Cc1ccc(O)c(O)c1-3,8.34
18,C=CCN1CC[C@]23c4c5ccc(O)c4O[C@@H]2/C(=N/N=C2\CC[C@@]4(O)C6Cc7ccc(O)c8c7[C@@]4(CCN6CC=C)[C@@H]2O8)CC[C@@]3(O)C1C5,7.7
19,CC12NC(Cc3ccccc31)c1ccccc12 (stereo not given),12.2
20,CCCN(CCC)C1CCc2cccc(O)c2C1 (stereo not given),13.5
